Bioassay records: PubChem BioAssay, National Center for Advancing Translational Sciences (NCATS)
Hits are enriched below; roughly 4.4% of the tested compounds scored in any of these assays.
p53ts 32C tox: kills p53ts cells at the permissive temperature; H1299-p53A138V at 32C, ATP luminescence viability, 24 h; Potency, µM (top dose mostly 46.1 µM), inactives show top-dose activity change, negative = cytotoxicity, usual class: cytotoxic; actives 0.93% (n = 130,000); AID 924;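 note: 0% = DMSO and -100% = full killing by reference compound; nearly all actives have a fitted effect of over 55% in size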
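Cells: H1299 p53ts (A138V), 600/well, pre-incubated 16–30 h at 37C. Cpd up to 46 uM, 24 h, 32C. Readout: ATPlite luminescence, 20 min RT. Normalization: DMSO vs tamoxifen 100 uM. AC50 by Hill equation.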
p53ts 39C tox: kills p53ts cells at the nonpermissive temperature; H1299-p53A138V viability at 39C, ATP luminescence, 24 h; Potency, µM (titrated, usually from 46.1 µM), without a hit: at the highest dose activity change, negative = cell killing, actives largely listed as cytotoxic; actives 1.5% (n = 130,000); note: nearly all actives have a fitted effect of over 55% in size
ALOX12 inhib: blocks human 12-lipoxygenase activity. purified 12-hLO, xylenol orange hydroperoxide absorbance. Potency, µM (doses to about 57.1 µM), for the others: at the highest dose activity change, negative = inhibition, actives largely listed as inhibitors. P18054. actives 0.12% (n = 150,000); note: nearly all actives have a fitted effect of over 55% in size
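Hydroperoxide output read as Fe(III)-xylenol orange absorbance, 573-to-405 nm ratio, after 30 min reaction with 40 uM arachidonic acid. Enzyme: 150 nM purified human 12hLO, 15 min compound preincubation; 25 mM Hepes pH 7.0, room temperature.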
HPGD block: blocks human HPGD enzyme activity; actives 4.3% (n = 150,000); purified HPGD, NADH fluorescence kinetic, PGE2 substrate; P15428; Potency, µM, without a hit: top-dose activity change, negative = inhibition, actives largely listed as inhibitors; active = well fitted inhibition curve with a large enough effect, not every such curve was filed as active; inconclusive = small, poorly fitted or top-dose-only effect, or another doubt; inactive = no such curve, though single readings can be large or run the other way
Target sequence (P15428 whole entry, looked up): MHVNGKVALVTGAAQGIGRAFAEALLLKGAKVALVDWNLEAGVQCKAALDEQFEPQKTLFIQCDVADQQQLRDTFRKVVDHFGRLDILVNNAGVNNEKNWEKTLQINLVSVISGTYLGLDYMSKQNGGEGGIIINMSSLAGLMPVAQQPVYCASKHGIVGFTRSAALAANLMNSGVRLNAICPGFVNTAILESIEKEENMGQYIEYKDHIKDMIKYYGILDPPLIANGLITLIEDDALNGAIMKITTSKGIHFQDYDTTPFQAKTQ
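NADH formation kinetics: reaction with 30 uM PGE2 and 1 mM NAD+ (final), 20 nM enzyme, Tris-HCl pH 8 with Tween 20, after 15 min compound preincubation at room temperature. Fluorescence change, last versus first of five reads.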
An asterisk follows results filed as active; [ ] = another dose, or the depositor's remark. Unless noted, calls come from the whole dose curve; as a rule, active = well fitted curve in the direction sought with a large enough effect; inconclusive = small, poorly fitted or top-dose-only effect, or another doubt; inactive = no such curve, though single readings can be large; an effect the other way counts as inactive or inconclusive. Unless noted, % is set by controls: 0 for no effect and ±100 for the full control effect; potency is the fitted concentration of half-maximal effect.

Results for CCC(=O)C1=C(c2cccc([N+](=O)[O-])c2)N(C(=O)CC)n2c(nnc2-c2ccccc2)S1 ?
p53ts 32C tox: 4.3%; p53ts 39C tox: -12.0%

What do the screens show for `COc1ccc(C(=O)Nc2ccc3oc(-c4ccc5ccccc5c4)nc3c2)cc1Br`?
p53ts 32C tox: -6.7%; p53ts 39C tox: inconclusive

What do the screens show for `CN1CCc2cccc3c2[C@H]1Cc1ccc(O)c(O)c1-3`?
p53ts 32C tox: 25.1µM*; p53ts 39C tox: 6.31µM*; ALOX12 inhib: -21.2%; HPGD block: inconclusive

What do the screens show for `CC1(C)Oc2ccc(NC(=O)C3COc4ccccc4O3)cc2O1` (stereo not drawn)?
p53ts 32C tox: inconclusive; p53ts 39C tox: inconclusive; ALOX12 inhib: -8.8%; HPGD block: 20µM*

Results for Cc1ccc(CNC(=O)COC(=O)CCCOc2ccc(Cl)cc2Cl)cc1 ?
ALOX12 inhib: 2.6%; HPGD block: 15.8µM*

How did COc1ccc(-n2c(SCC(=O)Nc3ccccc3)nnc2-c2ccc(NS(=O)(=O)c3ccc(C)cc3)cc2)cc1 do in these assays?
ALOX12 inhib: -8.0%; HPGD block: -2.5%

What do the screens show for `COC(=O)c1cc(C(=O)OCC(=O)NCc2ccc3c(c2)OCO3)cc([N+](=O)[O-])c1`?
ALOX12 inhib: -2.2%; HPGD block: 5.2%

What do the screens show for `Cn1c(=O)c2sccc2n2c(CCC(=O)Nc3ccc(F)cc3)nnc12`?
p53ts 32C tox: 0.4%; p53ts 39C tox: 7.6%

Results for COc1ccccc1N1CCN(Cc2cc(COC(C)C)c3cccnc3c2O)CC1 ?
p53ts 32C tox: inconclusive; p53ts 39C tox: 2.51µM*

What do the screens show for `CC(C)=CC(=O)Nc1ccc2c(c1)OCO2`?
p53ts 32C tox: 10µM*; p53ts 39C tox: inconclusive; ALOX12 inhib: -19.3%; HPGD block: -13.1%

What do the screens show for `Cc1ccccc1OCC(=O)Nc1ccc(C(=O)OCc2cc(=O)n3c(C)csc3n2)cc1`?
p53ts 32C tox: 3.9%; p53ts 39C tox: -33.4%

How did O=C(CSc1c2c(nc3cc(Cl)ccc13)CCCC2)N1CCN(c2ccccc2)CC1 do in these assays?
p53ts 32C tox: inconclusive; p53ts 39C tox: 25.1µM*

What do the screens show for `CC(C)[C@@H]1NC(=O)[C@H](CCCCN)NC(=O)[C@H](Cc2c[nH]c3ccccc23)NC(=O)[C@H](Cc2ccc(O)cc2)NC(=O)[C@H](C)N(C)C(=O)[C@H](Cc2ccccc2)NC1=O`?
p53ts 32C tox: 22.7%; p53ts 39C tox: 10.8%; ALOX12 inhib: -5.6%

What do the screens show for `Oc1c(C(c2ccccc2F)N2CCC3(CC2)OCCO3)sc2nc(-c3ccco3)nn12` (stereo not drawn)?
p53ts 32C tox: -2.1%; p53ts 39C tox: 10.4%

How did CCc1ccc(C(=O)N2CCCC2)s1 do in these assays?
p53ts 32C tox: -6.7%; p53ts 39C tox: 7.5%; ALOX12 inhib: 1.6%; HPGD block: 15.8µM*

What do the screens show for `O=c1[nH]c(SCc2ccc(F)cc2)nc2c1CCCC2`?
p53ts 32C tox: 0.5%; p53ts 39C tox: -24.3%

Results for Cc1cc(C)cc(NC(=O)CSc2oc(-c3cccs3)nc2S(=O)(=O)c2ccc(Br)cc2)c1 ?
p53ts 32C tox: -6.4%; p53ts 39C tox: -2.0%

How did CC(C)CC(OC(=O)c1nsc(Cl)c1Cl)C(=O)NCc1cccs1 (stereo not drawn) do in these assays?
p53ts 32C tox: 3.7%; p53ts 39C tox: 9.9%; ALOX12 inhib: -3.2%; HPGD block: 5.01µM*

How did Cc1ccc(CNS(=O)(=O)c2cc(C(=O)Nc3cccc(C(F)(F)F)c3)ccc2F)cc1 do in these assays?
p53ts 32C tox: -18.4%; p53ts 39C tox: 12.6µM*

How did CCc1cccc(NC(=O)C(CC)n2nc(C)c3sc4ccccc4c3c2=O)c1 (stereo not drawn) do in these assays?
p53ts 32C tox: -0.5%; p53ts 39C tox: -7.9%

Results for O=C(c1ccc(Cl)cc1)c1ccc(OCC(=O)N2CCOCC2)cc1 ?
p53ts 32C tox: 2.2%; p53ts 39C tox: 1.7%; ALOX12 inhib: -10.1%; HPGD block: 28.2µM*

What do the screens show for `O=[N+]([O-])c1ccc(Cl)c(/C=N/n2c(C3CCCCC3)n[nH]c2=S)c1`?
ALOX12 inhib: 2.8%; HPGD block: 0.631µM*

Results for CCc1ccc(NC(=O)c2ccc3c(=O)n4nc(Nc5ccccc5C)sc4nc3c2)cc1 ?
p53ts 32C tox: 12.6µM*; p53ts 39C tox: inconclusive

Results for CCN(CC)C(=O)CSc1ccccc1N ?
p53ts 32C tox: 0.9%; p53ts 39C tox: 1.4%; ALOX12 inhib: -2.7%; HPGD block: -19.1%

How did CN(C)c1ccc(NC(=O)CSCc2nc3c(nnn3Cc3ccc(F)cc3)c(=O)[nH]2)cc1 do in these assays?
p53ts 32C tox: 1.6%; p53ts 39C tox: -12.7%; ALOX12 inhib: -16.4%; HPGD block: 22.4µM*

How did Cc1ccc(Cl)cc1NC(c1ccc(F)cc1)c1nnc(-c2ccccc2)o1 (stereo not drawn) do in these assays?
p53ts 32C tox: 11.8%; p53ts 39C tox: 20.0%

Results for Cn1nnc2sc3c(c2c1=O)CCCC3 ?
ALOX12 inhib: -7.3%; HPGD block: 31.6µM*

How did CC(=O)C1=C(C)NC(SCc2cccc3ccccc23)=C(C#N)C1c1ccco1 (stereo not drawn) do in these assays?
ALOX12 inhib: -12.9%; HPGD block: inconclusive

What do the screens show for `CCC(=O)OCCNc1cc(Sc2nc3ccccc3s2)c2nonc2c1[N+](=O)[O-]`?
ALOX12 inhib: 0.4%; HPGD block: 3.16µM*

Results for COc1ccc(C(C)=O)cc1CN(C)C ?
ALOX12 inhib: 1.2%; HPGD block: -3.8%

Results for Cc1cc(Cl)ccc1NC(=O)C1CCN(c2nnc(-n3c(C)ccc3C)s2)CC1 ?
p53ts 32C tox: -5.2%; p53ts 39C tox: -11.4%

What do the screens show for `CCOC(=O)Nc1ccc(C(=O)NCC2CCCO2)cc1` (stereo not drawn)?
p53ts 32C tox: -2.8%; p53ts 39C tox: -10.9%; ALOX12 inhib: -4.9%; HPGD block: 15.8µM*

Results for CCCC(=O)NCc1cc(-c2nn(C)c(=O)c3ccccc23)ccc1C ?
ALOX12 inhib: 7.0%; HPGD block: 17.8µM*

What do the screens show for `COCc1cc(C)nc2sc3c(c12)NC(c1ccccc1C(=O)O)N(c1cccc(C(F)(F)F)c1)C3=O` (stereo not drawn)?
p53ts 32C tox: 0.5%; p53ts 39C tox: 1.4%

Results for COc1ccc(CC(=O)c2c(O)cc(O)cc2O)cc1OC ?
ALOX12 inhib: -4.1%; HPGD block: 31.6µM*

What do the screens show for `C=CC1=C2C=C(C3CC3)N(C3CCCCC3)C=C2C(=O)C(C)(OC(=O)c2ccco2)C1=O` (stereo not drawn)?
ALOX12 inhib: -0.7%[11.4 µM]; HPGD block: -1.8%

What do the screens show for `COc1ccc(NC(=O)C2CCN(S(=O)(=O)c3ccc4c(c3)CCCC(=O)N4)CC2)c(OC)c1`?
p53ts 32C tox: -1.3%; p53ts 39C tox: -0.1%

What do the screens show for `CCc1ccc(-c2[nH]nc3nc(-c4cc(OC)ccc4OC)cc(C(=O)O)c23)cc1`?
p53ts 32C tox: -1.9%; p53ts 39C tox: 3.98µM*

Results for CCN(CC)c1ccc(NC(=O)CCS(=O)(=O)c2ccc3c(c2)oc(=O)n3C)c(C)c1 ?
p53ts 32C tox: -2.9%; p53ts 39C tox: 3.7%

Results for Cc1ccsc1/C=N/n1c(-c2ccccn2)n[nH]c1=S ?
ALOX12 inhib: -27.5%; HPGD block: 28.2µM*

What do the screens show for `O=C(CCCOc1ccc(Cl)cc1Cl)Nc1ccncc1`?
ALOX12 inhib: -12.6%; HPGD block: 14.1µM*
